The target in test [1] is Nuclear receptor subfamily 1 group I member 3 (Homo sapiens) (UniProt Q14994). The test can be described thus: ATG_CAR_TRANS: Attagene TRANS-FACTORIAL HepG2 Assay for human Constitutive Androstane Receptor (CAR) (AID 2282969).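 Note: activators raise reporter mRNA above DMSO so AC50 marks induction.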 Conditions: HepG2 Attagene TRANS-FACTORIAL CAR reporter. In outline: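 Readout is reporter mRNA induction, quantified by fluorescent primer extension and capillary electrophoresis after RT-PCR. Cells were HepG2 transiently carrying chimeric NR-Gal4 constructs with GAL4-UAS reporters, treated for 24 h; activity scored upward from DMSO.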
Nuclear receptor subfamily 1 group I member 3 (Homo sapiens), sequence (Q14994 whole entry, looked up, the tested form may be a part): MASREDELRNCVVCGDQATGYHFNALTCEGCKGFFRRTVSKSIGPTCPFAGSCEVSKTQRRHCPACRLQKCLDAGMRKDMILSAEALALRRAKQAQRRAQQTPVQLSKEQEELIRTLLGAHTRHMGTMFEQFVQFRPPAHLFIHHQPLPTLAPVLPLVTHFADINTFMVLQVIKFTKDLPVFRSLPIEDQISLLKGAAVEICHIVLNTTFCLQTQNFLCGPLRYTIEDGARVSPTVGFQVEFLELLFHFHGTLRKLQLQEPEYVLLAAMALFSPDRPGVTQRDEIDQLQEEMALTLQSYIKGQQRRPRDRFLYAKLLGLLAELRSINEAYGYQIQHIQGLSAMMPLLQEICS

Test [2] deals with Estrogen receptor (Homo sapiens) (UniProt P03372). The test can be described thus: ATG_ERa_TRANS: Attagene TRANS-FACTORIAL HepG2 Assay for human Estrogen Receptor alpha (ERa) (AID 2282970). Conditions: HepG2 Attagene TRANS ERa GAL4 reporter, mRNA. Put shortly: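 HepG2 cells transiently transfected with multiplexed GAL4-UAS reporter units; ERa activity read via exogenous chimeric NR-Gal4 protein. After 24 hour compound exposure, reporter mRNA measured by RT-PCR with 6-FAM labelling and capillary electrophoresis; gain-of-signal fitted relative to DMSO.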
Estrogen receptor (Homo sapiens), sequence (P03372 whole entry, looked up, the tested form may be a part): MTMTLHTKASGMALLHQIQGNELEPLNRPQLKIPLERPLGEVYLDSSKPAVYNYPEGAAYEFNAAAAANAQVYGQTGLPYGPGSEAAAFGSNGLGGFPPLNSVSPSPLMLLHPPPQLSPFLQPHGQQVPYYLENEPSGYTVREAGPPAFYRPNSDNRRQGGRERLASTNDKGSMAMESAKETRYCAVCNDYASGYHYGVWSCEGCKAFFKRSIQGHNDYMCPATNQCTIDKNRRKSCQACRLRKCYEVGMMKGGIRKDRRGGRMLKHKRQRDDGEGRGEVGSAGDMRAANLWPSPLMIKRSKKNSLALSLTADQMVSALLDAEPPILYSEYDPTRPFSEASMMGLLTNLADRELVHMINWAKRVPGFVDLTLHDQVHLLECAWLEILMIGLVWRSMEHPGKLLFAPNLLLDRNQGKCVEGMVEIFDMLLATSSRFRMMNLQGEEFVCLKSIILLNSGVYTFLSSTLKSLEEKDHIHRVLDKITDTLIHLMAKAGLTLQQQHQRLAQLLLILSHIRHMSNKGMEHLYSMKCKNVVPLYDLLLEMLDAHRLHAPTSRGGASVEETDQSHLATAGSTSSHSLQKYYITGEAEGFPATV

Test [3] has as its target X-box-binding protein 1 (Homo sapiens) (UniProt P17861). Briefly: ATG_Xbp1_CIS: Attagene CIS-FACTORIAL HepG2 Assay for human X-box Binding Protein 1 (XBP1) (AID 2282972; active = hit-call score of the fitted dose curve at least 0.9, where 1 is the maximum; inactive = score below 0.9). The conditions noted are these: HepG2 XBP1 cis-element reporter, Attagene multiplex; actives raise or lower the signal. Put shortly: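 HepG2 cells transiently transfected with multiple cis-element reporter units report endogenous TF activity; 24 h exposure, then reporter mRNA measured by RT-PCR, 6-FAM labelling, HpaI digestion and capillary electrophoresis. Bidirectional fitting versus DMSO.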

Test [4] can be described thus: ATG_M_19_TRANS: Attagene TRANS-FACTORIAL HepG2 Assay for M19 Transcription Factor (Internal Marker) (AID 2282974). Conditions: HepG2 Attagene TRANS-FACTORIAL M19 internal marker reporter. Put shortly:
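Fluorescence of 6-FAM-labelled reporter cDNA fragments, separated by capillary electrophoresis, served as the readout. These derived from HepG2 cells carrying transfected GAL4-UAS reporter units after 24 h dosing, with DMSO as negative control.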

For test [5], the target named is Estrogen-related receptor gamma (Homo sapiens) (UniProt P62508). Briefly: ATG_ERRg_TRANS: Attagene TRANS-FACTORIAL HepG2 Assay for human Estrogen-Related Receptor gamma (ERRg) (AID 2282977).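 Note: hits increase reporter signal over DMSO so potencies reflect activators.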 Conditions: HepG2 Attagene TRANS reporter, ERRg transactivation. Put shortly: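 HepG2 cells transiently transfected with multiplexed GAL4-UAS reporter units driven by chimeric NR-Gal4 proteins; 24 h exposure. Reporter mRNA quantified by RT-PCR, fluorescent labelling, HpaI digestion and capillary electrophoresis; gain of signal vs DMSO.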
Estrogen-related receptor gamma (Homo sapiens), sequence (P62508 whole entry, looked up, the tested form may be a part): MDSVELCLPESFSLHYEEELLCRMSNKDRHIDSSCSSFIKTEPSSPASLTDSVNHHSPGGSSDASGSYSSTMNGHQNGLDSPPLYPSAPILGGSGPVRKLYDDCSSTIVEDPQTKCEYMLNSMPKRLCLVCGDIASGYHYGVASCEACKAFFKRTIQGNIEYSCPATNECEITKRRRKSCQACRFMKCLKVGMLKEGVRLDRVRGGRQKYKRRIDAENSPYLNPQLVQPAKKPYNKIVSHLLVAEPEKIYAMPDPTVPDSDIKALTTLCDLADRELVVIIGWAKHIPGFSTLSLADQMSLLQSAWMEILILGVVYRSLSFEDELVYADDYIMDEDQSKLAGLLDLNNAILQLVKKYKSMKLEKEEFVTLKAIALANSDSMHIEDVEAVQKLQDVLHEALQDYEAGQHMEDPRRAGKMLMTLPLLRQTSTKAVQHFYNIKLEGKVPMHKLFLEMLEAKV

Test [6] concerns the target Bile acid receptor (Homo sapiens) (UniProt Q96RI1). The test can be described thus: ATG_FXR_TRANS: Attagene TRANS-FACTORIAL HepG2 Assay for Farnesoid X Receptor (FXR) (AID 2282979).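 Note: hits raise reporter mRNA above DMSO so AC50 marks FXR activation.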 The conditions noted are these: HepG2 Attagene TRANS FXR-GAL4 reporter transcription. In outline: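 HepG2 cells transiently transfected with reporter constructs in which a chimeric FXR-GAL4 protein drives a GAL4-UAS reporter; 24 h compound exposure. Reporter mRNA measured by RT-PCR, FAM labelling, HpaI digestion and capillary electrophoresis; gain-of-signal versus DMSO.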

Test [7] concerns the target Nuclear receptor subfamily 4 group A member 2 (Homo sapiens) (UniProt P43354). The test can be described thus: ATG_NURR1_TRANS: Attagene TRANS-FACTORIAL HepG2 Assay for human Nuclear Receptor Related Protein 1 (NURR1) (AID 2282985). The conditions noted are these: HepG2 Attagene TRANS reporter, mRNA readout. In outline: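 Transient transfection of HepG2, human liver cells, with multiple GAL4-UAS reporter transcription units. Cells dosed 24 h, RNA isolated, reverse-transcribed, PCR-amplified, FAM-labelled, HpaI-digested, sized by capillary electrophoresis. DMSO served as negative control.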

Test [8] deals with Transcriptional activator Myb (Homo sapiens) (UniProt P10242). Briefly: ATG_Myb_CIS: Attagene CIS-FACTORIAL HepG2 Assay for human Myeloblastosis (Myb) Proto-Oncogene Transcription Factor (AID 2282986; active = hit-call score of the fitted dose curve at least 0.9, where 1 is the maximum; inactive = score below 0.9). Conditions: HepG2 Attagene CIS-FACTORIAL Myb reporter transcription; actives raise or lower the signal. In outline: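 Reporter transcript levels, quantified by fluorescent RT-PCR and capillary electrophoresis, serve as the read-out. Transfected HepG2 cells carrying cis-promoter reporter units are dosed for 24 hours, and curves are fitted bidirectionally against DMSO controls.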
Transcriptional activator Myb (Homo sapiens), sequence (P10242 whole entry, looked up): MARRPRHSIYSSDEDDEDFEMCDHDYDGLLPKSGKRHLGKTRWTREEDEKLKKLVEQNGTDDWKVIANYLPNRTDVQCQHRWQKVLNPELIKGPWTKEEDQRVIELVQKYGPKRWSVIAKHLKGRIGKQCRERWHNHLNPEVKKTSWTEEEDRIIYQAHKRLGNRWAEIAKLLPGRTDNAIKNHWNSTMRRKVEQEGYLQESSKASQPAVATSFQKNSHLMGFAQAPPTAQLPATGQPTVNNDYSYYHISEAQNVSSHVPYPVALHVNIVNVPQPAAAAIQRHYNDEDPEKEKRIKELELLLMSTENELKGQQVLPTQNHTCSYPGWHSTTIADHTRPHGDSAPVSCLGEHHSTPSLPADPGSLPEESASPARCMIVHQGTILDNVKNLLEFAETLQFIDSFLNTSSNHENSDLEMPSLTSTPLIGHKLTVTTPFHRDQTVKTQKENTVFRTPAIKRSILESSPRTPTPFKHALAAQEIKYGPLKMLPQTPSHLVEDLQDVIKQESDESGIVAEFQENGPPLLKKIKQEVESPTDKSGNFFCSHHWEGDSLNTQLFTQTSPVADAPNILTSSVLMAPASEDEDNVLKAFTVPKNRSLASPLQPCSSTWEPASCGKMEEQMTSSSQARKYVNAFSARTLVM

The target of test [9] is Nuclear respiratory factor 1 (Homo sapiens) (UniProt Q16656). The test can be described thus: ATG_NRF1_CIS: Attagene CIS-FACTORIAL HepG2 Assay for human Nuclear Respiratory Factor 1 (NRF1) Orphan Gene (AID 2282987; active = hit-call score of the fitted dose curve at least 0.9, where 1 is the maximum; inactive = score below 0.9). Conditions: HepG2 NRF1 cis-element reporter, Attagene multiplex; actives raise or lower the signal. In outline:
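Multiplexed cis-reporter assay, HepG2 cells, 24 h treatment. Total RNA → oligo(dT) RT → PCR with reporter-specific primers → 6-FAM primer extension → HpaI cut → CE. Bidirectional fit vs DMSO.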

Test [10] is described as follows: ATG_NFI_CIS: Attagene CIS-FACTORIAL HepG2 Assay for human Nuclear Factor I (NFI) (AID 2282989; active = hit-call score of the fitted dose curve at least 0.9, where 1 is the maximum; inactive = score below 0.9). Conditions: HepG2 cis-regulatory reporter, NFI response element transcription; actives raise or lower the signal. In outline: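 Reporter transcripts were measured by RT-PCR with fluorescent primer extension and capillary electrophoresis 24 h post-treatment. HepG2 cells carried transiently transfected cis-regulated reporter constructs reporting endogenous factor activity; gain or loss fitted against DMSO baseline.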

Test [11] addresses Myc proto-oncogene protein (Homo sapiens) (UniProt P01106). Briefly: ATG_Myc_CIS: Attagene CIS-FACTORIAL HepG2 Assay for human Myelocytomatosis (Myc) Proto-Oncogene Transcription Factor (AID 2282990; active = hit-call score of the fitted dose curve at least 0.9, where 1 is the maximum; inactive = score below 0.9). The conditions noted are these: HepG2, Attagene cis-reporter transcription factor activity; actives raise or lower the signal. Put shortly: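 HepG2, transient MRTU transfection (cis promoters, endogenous TFs); 24 h dosing; TriZol RNA → oligo(dT) RT → PCR → 6-FAM primer extension → HpaI cut → CE. Bidirectional fit vs DMSO.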

Test [12] can be described thus: ATG_GAL4_TRANS: Attagene TRANS-FACTORIAL HepG2 Assay for GAL4 (Internal Marker) (AID 2282976). Conditions: HepG2 Attagene TRANS GAL4 internal marker reporter. Put shortly:
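HepG2 cells transiently transfected with multiplexed GAL4-UAS reporter constructs were dosed for 24 h. Reporter mRNA was measured by RT-PCR, 6-FAM primer extension, HpaI digestion and capillary electrophoresis, and gain of signal was fitted relative to DMSO.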

In test [13] the target is Oxysterols receptor LXR-alpha (Homo sapiens) (UniProt Q13133). Briefly: ATG_LXRa_TRANS: Attagene TRANS-FACTORIAL HepG2 Assay for human Liver X Receptor alpha (LXRa) (AID 2282980). The conditions noted are these: HepG2 Attagene TRANS reporter, LXRa transactivation. Put shortly:
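HepG2 cells were transiently transfected with multiplexed reporter units driven by chimeric LXRa–GAL4 fusion proteins, then dosed for 24 h. Reporter mRNA was quantified by RT-PCR, fluorescent labelling and capillary electrophoresis; gain of signal fitted against DMSO baseline.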

Test [14] deals with Oxysterols receptor LXR-beta (Homo sapiens) (UniProt P55055). Briefly: ATG_LXRb_TRANS: Attagene TRANS-FACTORIAL HepG2 Assay for human Liver X Receptor beta (LXRb) (AID 2282981). The conditions noted are these: HepG2 Attagene TRANS GAL4-LXRb reporter, mRNA. Put shortly:
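Transient transfection HepG2 (multiplexed RTUs, GAL4-UAS); NR-Gal4 chimera; 24 h exposure; RNA → RT-PCR → 6-FAM primer extension → HpaI → CE; increase vs DMSO.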

Test [15] in a line: ATG_M_32_TRANS: Attagene TRANS-FACTORIAL HepG2 Assay for M32 Transcription Factor (Internal Marker) (AID 2282984). The conditions noted are these: HepG2 Attagene TRANS M32 internal marker reporter. In outline: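 Measures reporter mRNA induction in human HepG2 liver cells after 24 h chemical treatment. Transcripts from transiently transfected GAL4-UAS reporter units are amplified, fluorescently labelled and sized by capillary electrophoresis; gain of signal relative to DMSO.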

The target in test [16] is Hepatocyte nuclear factor 4-alpha (Homo sapiens) (UniProt P41235). The test can be described thus: ATG_HNF4a_TRANS: Attagene TRANS-FACTORIAL HepG2 Assay for human Hepatocyte Nuclear Factor 4 alpha (HNF4a) (AID 2282982). The conditions noted are these: HepG2 HNF4a transactivation reporter, mRNA readout. In outline: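 Readout is fluorescent reporter-transcript fragments resolved by capillary electrophoresis after RT-PCR from HepG2 cells dosed for 24 h. Cells carried transfected GAL4-UAS reporter constructs measuring exogenous NR-GAL4 chimera activity; DMSO served as baseline.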

Test [17] in a line: ATG_M_06_TRANS: Attagene TRANS-FACTORIAL HepG2 Assay for M06 Transcription Factor (Internal Marker) (AID 2282983). Conditions: HepG2 Attagene TRANS M06 internal marker reporter. In outline:
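HepG2 cells transiently transfected with multiplexed GAL4-UAS reporter transcription units; after 24 h compound exposure, reporter mRNA measured by RT-PCR, FAM-labelled primer extension, HpaI digestion and capillary electrophoresis. Gain-of-signal fitted versus DMSO baseline; background control readout.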

The target of test [18] is Steroid hormone receptor ERR1 (Homo sapiens) (UniProt P11474). Briefly: ATG_ERRa_TRANS: Attagene TRANS-FACTORIAL HepG2 Assay for human Estrogen-Related Receptor alpha (ERRa) (AID 2282971). Conditions: HepG2 Attagene TRANS reporter, ERRa transactivation. Put shortly:
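HepG2 cells transiently transfected with multiplexed GAL4-UAS reporter units reading chimeric ERRa-Gal4 activity; 24 h compound exposure. Reporter mRNA measured by RT-PCR, 6-FAM labelling, HpaI digest and capillary electrophoresis; gain of signal fitted versus DMSO baseline.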

Test [19] concerns the target Androgen receptor (Homo sapiens) (UniProt P10275). The test can be described thus: ATG_AR_TRANS: Attagene TRANS-FACTORIAL HepG2 Assay for human Androgen Receptor (AR) (AID 2282973). The conditions noted are these: HepG2 Attagene TRANS-FACTORIAL AR reporter transcription. In outline:
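HepG2 cells transiently transfected with multiplexed GAL4-UAS reporter units and chimeric NR-Gal4 fusion; 24 h compound exposure. Reporter mRNA measured by RT-PCR, 6-FAM labelling, HpaI digestion and capillary electrophoresis; gain-of-signal fitted relative to DMSO baseline.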

As usually defined, the AC50 is the midpoint of the concentration-response curve, whichever way the signal moves.

Inconclusive results are not listed. The source made the active and inactive calls. Rule for the calls, unless noted: active = hit-call score of the fitted dose curve at least 0.9, where 1 is the maximum; inconclusive = response in the unintended direction; inactive = score below 0.9.

Nuclear receptor subfamily 4 group A member 2 (Homo sapiens), sequence (P43354 whole entry, looked up, the tested form may be a part): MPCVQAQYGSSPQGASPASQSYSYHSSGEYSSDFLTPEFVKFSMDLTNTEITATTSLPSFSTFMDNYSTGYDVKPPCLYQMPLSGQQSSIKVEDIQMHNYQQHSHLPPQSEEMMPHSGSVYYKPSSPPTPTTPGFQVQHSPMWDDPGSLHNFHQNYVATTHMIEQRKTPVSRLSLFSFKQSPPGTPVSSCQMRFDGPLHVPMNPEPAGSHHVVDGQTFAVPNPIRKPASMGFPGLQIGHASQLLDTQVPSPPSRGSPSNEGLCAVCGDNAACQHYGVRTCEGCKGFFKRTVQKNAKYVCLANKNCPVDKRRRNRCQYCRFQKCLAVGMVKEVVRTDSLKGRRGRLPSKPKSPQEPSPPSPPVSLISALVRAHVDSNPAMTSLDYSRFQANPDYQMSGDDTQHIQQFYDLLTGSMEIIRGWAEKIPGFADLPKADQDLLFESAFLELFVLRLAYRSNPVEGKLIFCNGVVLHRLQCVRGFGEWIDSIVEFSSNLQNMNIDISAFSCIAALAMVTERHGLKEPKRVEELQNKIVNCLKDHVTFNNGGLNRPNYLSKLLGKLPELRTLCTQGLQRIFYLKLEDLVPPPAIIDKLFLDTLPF
Nuclear respiratory factor 1 (Homo sapiens), sequence (Q16656 whole entry, looked up): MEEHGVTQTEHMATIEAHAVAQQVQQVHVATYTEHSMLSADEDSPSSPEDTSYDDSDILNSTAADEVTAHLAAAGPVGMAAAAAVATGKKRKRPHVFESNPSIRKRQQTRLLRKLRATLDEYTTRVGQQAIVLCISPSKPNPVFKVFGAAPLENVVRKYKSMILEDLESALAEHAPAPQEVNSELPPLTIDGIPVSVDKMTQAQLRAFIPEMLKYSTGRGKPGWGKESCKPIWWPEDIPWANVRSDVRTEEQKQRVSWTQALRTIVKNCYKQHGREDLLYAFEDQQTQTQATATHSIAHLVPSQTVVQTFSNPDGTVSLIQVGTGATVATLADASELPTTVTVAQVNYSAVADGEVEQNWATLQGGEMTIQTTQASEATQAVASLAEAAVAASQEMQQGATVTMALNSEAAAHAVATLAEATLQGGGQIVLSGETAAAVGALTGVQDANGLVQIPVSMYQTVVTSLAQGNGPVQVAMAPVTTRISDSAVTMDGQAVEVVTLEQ
Myc proto-oncogene protein (Homo sapiens), sequence (P01106 whole entry, looked up): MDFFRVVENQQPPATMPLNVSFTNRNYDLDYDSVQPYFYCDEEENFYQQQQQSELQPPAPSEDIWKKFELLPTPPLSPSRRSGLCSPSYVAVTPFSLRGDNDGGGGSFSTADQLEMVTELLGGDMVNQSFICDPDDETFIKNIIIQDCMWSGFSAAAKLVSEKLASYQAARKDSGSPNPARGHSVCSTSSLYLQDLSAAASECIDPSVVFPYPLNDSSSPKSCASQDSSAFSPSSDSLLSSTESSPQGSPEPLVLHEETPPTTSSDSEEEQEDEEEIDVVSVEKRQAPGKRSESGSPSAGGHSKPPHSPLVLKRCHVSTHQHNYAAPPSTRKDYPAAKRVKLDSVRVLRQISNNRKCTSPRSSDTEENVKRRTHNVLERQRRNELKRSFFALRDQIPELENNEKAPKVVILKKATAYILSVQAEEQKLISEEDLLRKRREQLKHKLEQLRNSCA
X-box-binding protein 1 (Homo sapiens), sequence (P17861 whole entry, looked up): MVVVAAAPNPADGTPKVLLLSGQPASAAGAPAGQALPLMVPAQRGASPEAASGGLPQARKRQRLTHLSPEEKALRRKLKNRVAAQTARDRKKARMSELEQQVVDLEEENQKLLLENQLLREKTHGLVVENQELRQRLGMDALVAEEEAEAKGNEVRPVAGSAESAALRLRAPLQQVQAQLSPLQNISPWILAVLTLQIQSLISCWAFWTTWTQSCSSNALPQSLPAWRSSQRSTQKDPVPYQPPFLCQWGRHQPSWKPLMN
Oxysterols receptor LXR-beta (Homo sapiens), sequence (P55055 whole entry, looked up, the tested form may be a part): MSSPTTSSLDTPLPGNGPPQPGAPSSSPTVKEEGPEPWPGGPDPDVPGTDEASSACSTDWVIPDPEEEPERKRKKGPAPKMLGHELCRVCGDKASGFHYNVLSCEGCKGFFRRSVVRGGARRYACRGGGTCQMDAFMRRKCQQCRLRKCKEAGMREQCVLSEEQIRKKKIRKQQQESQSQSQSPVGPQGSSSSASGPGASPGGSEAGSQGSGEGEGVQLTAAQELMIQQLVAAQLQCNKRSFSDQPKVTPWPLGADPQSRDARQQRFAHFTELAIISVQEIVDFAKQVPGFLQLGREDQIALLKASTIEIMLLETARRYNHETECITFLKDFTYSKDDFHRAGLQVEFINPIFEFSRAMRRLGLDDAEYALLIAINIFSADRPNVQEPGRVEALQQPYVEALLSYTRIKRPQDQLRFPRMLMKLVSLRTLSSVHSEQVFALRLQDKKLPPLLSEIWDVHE
Bile acid receptor (Homo sapiens), sequence (Q96RI1 whole entry, looked up, the tested form may be a part): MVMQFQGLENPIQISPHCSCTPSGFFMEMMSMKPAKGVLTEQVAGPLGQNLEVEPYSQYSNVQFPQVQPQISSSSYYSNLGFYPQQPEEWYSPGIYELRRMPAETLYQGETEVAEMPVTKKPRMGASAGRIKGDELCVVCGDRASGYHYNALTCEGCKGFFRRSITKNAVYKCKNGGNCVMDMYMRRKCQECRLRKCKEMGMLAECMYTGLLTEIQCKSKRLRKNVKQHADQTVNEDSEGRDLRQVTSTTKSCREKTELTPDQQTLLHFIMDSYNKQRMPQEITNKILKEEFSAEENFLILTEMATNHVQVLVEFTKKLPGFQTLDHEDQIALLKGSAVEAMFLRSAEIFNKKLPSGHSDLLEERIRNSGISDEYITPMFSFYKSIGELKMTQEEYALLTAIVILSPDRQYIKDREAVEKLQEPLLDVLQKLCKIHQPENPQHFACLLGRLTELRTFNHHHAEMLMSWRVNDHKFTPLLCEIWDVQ

With `CCCSP(=S)(OCC)Oc1ccc(SC)cc1` (stereo unspecified), the outcome in test [1], in test [3], in test [4], in test [5], in test [6] and in test [7] was inactive. In addition, the result in [8], in [9], in test [10] and in test [11] was inactive. Also, the AC50 in test [2] is 4.92 µM (active).
In the case of `O=C=Nc1ccc(Cl)cc1`, the outcome in [1], in test [2], in test [3], in [4], in test [12] and in test [13] was inactive. Moreover, the outcome in [14], in test [15], in [7], in test [8], in test [9] and in test [10] was inactive. The AC50 in [11] was 149 µM (active).
In the case of `Nc1nc(N)nc(Cl)n1`, the call in test [1], in test [2], in [3], in [4], in [12] and in [14] was inactive. Moreover, the call in test [16], in test [15], in test [8], in [9], in [10] and in [11] was inactive.
For the molecule `O=S(=O)(Oc1ccc(Cl)cc1)c1ccc(Cl)cc1`, the result in test [1], in test [3], in test [4], in test [5], in [17] and in test [7] was inactive. Moreover, the call in test [8], in test [10] and in [11] was inactive. In [2], the half-maximal activity concentration (AC50) was 10.7 µM (active).
On to `N#Cc1ccccc1N`, for which the molecule was classed as inactive in test [1], in test [2], in test [18], in [3], in test [19] and in [4]. Moreover, the molecule was classed as inactive in test [12], in [5], in [6], in test [16], in test [15] and in test [8]. Besides, the result in [9], in test [10] and in [11] was inactive.

Values taken from PubChem BioAssay (EPA / NIEHS).
